# Assay results taken from PubChem BioAssay (EPA / NIEHS).
# Inconclusive results are not listed. Calls of active or inactive are those of the source. The calls were made as follows: active = hit-call score of the fitted dose curve at least 0.9, where 1 is the maximum; inconclusive = response in the unintended direction; inactive = score below 0.9.
# Read-out: Broad substrate specificity ATP-binding cassette transporter ABCG2 (Homo sapiens) (UniProt Q9UNQ0)
# Experiment: CLD_ABCG2_24hr: CellzDirect (CLD) Gene Expression Assay for ABC Transporter (ABCG2) at 24 hours (AID 2283685)
# Description: CLD_24hr is a cell-based, multiplexed-readout assay that uses hepatocyte, a human liver primary cell, with measurements taken at 24 hours after chemical dosing in a 96-well plate.CLD_ABCG2_24hr is one of 16 assay component(s) measured or calculated from the CLD_24hr assay. It is designed to make measurements of mRNA induction, a form of inducible reporter, as detected with chemiluminescence signals by Quantitative Nuclease Protection Assay (qNPA) technology.Data from the assay component CLD_ABCG2_24hr was analyzed at the endpoint, CLD_ABCG2_24hr, in the positive analysis fitting direction relative to DMSO as the negative control and baseline of activity. Using a type of inducible reporter, gain-of-signal activity can be used to understand changes in the reporter gene as they relate to the gene ABCG2. Furthermore, this assay endpoint can be referred to as a primary readout. To generalize the intended target to other relatable targets, this assay endpoint is annotated to the transporter intended target family, where subfamily is ABC transporter.
# Human hepatocyte cultures were treated daily for two consecutive days with fresh dosing solutions containing appropriate concentrations of the 320 ToxCast chemicals (chemical identities were blinded to CellzDirect and other ToxCast collaborators), vehicle control (0.2% DMSO), and positive control inducers as summarized in Table 1. Due to the large number of treatment groups and chemicals examined, the ToxCast chemicals were divided into two groups (spanning two independent cultures of hepatocytes from separate donor preparations (Hu778: ToxCast plates 1 and 2; Hu776: ToxCast plates 3 and 4). Each preparation of human hepatocyte cultures was treated with respective vehicle control, medium only control, set of six positive controls/reference chemicals for the five hepatic receptor pathways, and a subset of eight of the ToxCast chemicals (indoxacarb, pyrithiobac-sodium, norflurazon, cyhalofop-butyl, methomyl, thiram, acetochlor, and propiconazole). These replicate data, coupled with internal replicates designed within the blinded ToxCast chemical library, provided additional data to evaluate interindividual differences between hepatocyte preparations and their potential impact on chemical profiles.Cell morphology and integrity were evaluated using phase-contrast microscopy as an indicator of hepatocyte cell health (Tyson & Green, 1987). Cultures for each treatment group (i.e., media, vehicle [0.2% DMSO], positive control inducers [multiple concentrations], and the ToxCast chemicals [multiple concentrations]) were observed and cell morphology was assessed relative to vehicle control cultures at each harvest time point (0, 6, 24, or 48 h). […] Images were evaluated at the conclusion of the study to assess changes in cell integrity and account for the effects of chemical exposure on uncharacteristic changes in concentration-dependent gene expression profiles. The results from these determinations of apparent cytotoxicity were annotated (yes/no) alongside the corresponding qNPA data for reference.At the conclusion of each treatment period, hepatocyte cultures (96-well) were washed with 1 volume of HBSS, lysed by addition of 25 ul ArrayPlate lysis buffer (HTG, Tucson, AZ), and 70 ul/well of Denaturation Oil, denatured by incubation at 95C for 10 min, and frozen at approximately -70C until analysis by nuclease protection assay (qNPA) (Roberts et al., 2007). For qNPA analysis, cell lysates were thawed at 50C for approximately 30 min, qNPA probes were added, and samples were incubated at 95C for 10 min to begin the detection process by denaturing the target RNA, dissociating the duplexes and secondary structure hybridization. At the conclusion of the hybridization period, S1 nuclease reagent was added to each sample to digest all nonprotected nucleotides at 50C for 60-90 min. […]
# Sequence of Broad substrate specificity ATP-binding cassette transporter ABCG2 (Homo sapiens) (Q9UNQ0 whole entry, looked up): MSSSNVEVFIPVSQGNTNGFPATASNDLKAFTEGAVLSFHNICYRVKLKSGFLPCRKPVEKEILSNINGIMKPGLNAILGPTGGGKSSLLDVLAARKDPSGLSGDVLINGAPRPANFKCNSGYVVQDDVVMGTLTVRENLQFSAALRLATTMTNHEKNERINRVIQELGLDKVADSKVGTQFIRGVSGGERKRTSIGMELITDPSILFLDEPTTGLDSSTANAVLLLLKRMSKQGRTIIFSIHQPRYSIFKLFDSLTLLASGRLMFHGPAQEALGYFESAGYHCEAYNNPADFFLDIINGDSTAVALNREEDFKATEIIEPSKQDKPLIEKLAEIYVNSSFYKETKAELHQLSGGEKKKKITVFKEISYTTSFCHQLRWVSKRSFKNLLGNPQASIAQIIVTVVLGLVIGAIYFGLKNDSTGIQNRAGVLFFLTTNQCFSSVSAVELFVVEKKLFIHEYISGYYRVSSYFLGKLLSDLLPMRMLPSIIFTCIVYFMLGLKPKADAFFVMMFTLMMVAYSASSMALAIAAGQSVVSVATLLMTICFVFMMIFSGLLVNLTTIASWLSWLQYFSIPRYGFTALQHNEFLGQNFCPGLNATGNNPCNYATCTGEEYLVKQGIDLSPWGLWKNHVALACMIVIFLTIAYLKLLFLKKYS
row,Structure (SMILES),outcome
1,COC(=O)NC(=S)Nc1ccccc1NC(=S)NC(=O)OC,inactive
2,CCCN(CC)CC1COC2(CCC(C(C)(C)C)CC2)O1 (stereo not given),inactive
3,COP(=O)(OC)O/C(C)=C/C(=O)N(C)C,inactive
4,Nc1cnn(-c2ccccc2)c(=O)c1Cl,inactive
5,COc1cc(Cl)c(OC)cc1Cl,inactive
6,CC(C)(C)C(=O)C(Oc1ccc(Cl)cc1)n1cncn1 (stereo not given),inactive
7,CC(C)C1(C)N=C(c2ncccc2C(=O)O)NC1=O (stereo not given),inactive
8,COP(=S)(OC)SCn1nnc2ccccc2c1=O,inactive
9,CC(C)=CC1C(C(=O)OCc2coc(Cc3ccccc3)c2)C1(C)C (stereo not given),inactive
10,C=C(C)CN(CC)c1c([N+](=O)[O-])cc(C(F)(F)F)cc1[N+](=O)[O-],inactive
11,N#Cc1c(Cl)cccc1Cl,inactive
12,CCNC(=O)NC(=O)C(C#N)=NOC,inactive
13,CCOP(=S)(OCC)Oc1nc(Cl)n(C(C)C)n1,inactive
14,Cn1c(-c2ccccc2)cc(-c2ccccc2)[n+]1C,inactive
15,CCOc1nc(C(Cl)(Cl)Cl)ns1,inactive
16,Clc1cccc(C(Cl)(Cl)Cl)n1,inactive
17,C=CCOC(=O)C(C)(C)OC(=O)c1cc(-n2c(=O)cc(C(F)(F)F)n(C)c2=O)ccc1Cl,inactive
18,CC1(C)CCC(=Cc2ccc(Cl)cc2)C1(O)Cn1cncn1 (stereo not given),inactive
19,Nc1c(Cl)c(Cl)nc(C(=O)O)c1Cl,inactive
20,O=C(O)c1c(Cl)ccc2cc(Cl)cnc12,inactive

row,Structure (SMILES),outcome
1,CNC(=O)Oc1cccc2ccccc12,inactive
2,CO/N=C(/C1=NOCCO1)c1ccccc1Oc1ncnc(Oc2ccccc2Cl)c1F,inactive
3,COCC(=O)N(c1c(C)cccc1C)C(C)C(=O)OC (stereo not given),inactive
4,O=C1C2CC=CCC2C(=O)N1SC(Cl)(Cl)Cl (stereo not given),inactive
5,CC1(C)C(C=C(Cl)Cl)C1C(=O)OC(C#N)c1cccc(Oc2ccccc2)c1 (stereo not given),inactive
6,CCOP(=O)(OCC)Oc1nc(Cl)c(Cl)cc1Cl,inactive
7,CCCC(=NOCC)C1=C(O)CC(CC(C)SCC)CC1=O (stereo not given),inactive
8,COC(=O)c1c(C(F)F)nc(C(F)(F)F)c(C2=NCCS2)c1CC(C)C,inactive
9,CC(C)N1C(=O)c2ccccc2NS1(=O)=O,inactive
10,Cc1ccc(N=CN(C)C=Nc2ccc(C)cc2C)c(C)c1,inactive
11,CC(C)Oc1cccc(NC(=O)c2ccccc2C(F)(F)F)c1,inactive
12,CN=C=S,inactive
13,COCc1cnc(C2=NC(C)(C(C)C)C(=O)N2)c(C(=O)O)c1 (stereo not given),inactive
14,Cc1cnc(C2=NC(C)(C(C)C)C(=O)N2)c(C(=O)O)c1 (stereo not given),inactive
15,CCOC(=O)C(C)OC(=O)c1cc(Oc2ccc(C(F)(F)F)cc2Cl)ccc1[N+](=O)[O-] (stereo not given),inactive
16,COCC(C)N(C(=O)CCl)c1c(C)csc1C (stereo not given),inactive
17,CCOc1nc(F)cc2nc(S(=O)(=O)Nc3c(Cl)cccc3Cl)nn12,inactive
18,OC(c1ccc(Cl)cc1)(c1ccc(Cl)cc1)C(Cl)(Cl)Cl,inactive
19,Cc1c(COC(=O)[C@@H]2[C@H](/C=C(\Cl)C(F)(F)F)C2(C)C)cccc1-c1ccccc1,inactive
20,Nc1c(Cl)c(F)nc(OCC(=O)O)c1Cl,inactive
